Data: PubChem BioAssay (EPA / NIEHS)
Results filed as inconclusive are left out. Some compounds were tested as several samples or in several runs, with calls that do not always agree. Activity calls are given as the source filed them. Rule for the calls, unless noted: active = hit-call score of the fitted dose curve at least 0.9, where 1 is the maximum; inactive = score below 0.9.

Experiments:
[1] = molecular target: Nuclear respiratory factor 1 (Homo sapiens) (UniProt Q16656); test: ATG_NRF1_CIS: Attagene CIS-FACTORIAL HepG2 Assay for human Nuclear Respiratory Factor 1 (NRF1) Orphan Gene (AID 2282987); conditions: HepG2 NRF1 cis-element reporter, Attagene multiplex; actives raise or lower the signal
Sequence of Nuclear respiratory factor 1 (Homo sapiens) (Q16656 whole entry, looked up): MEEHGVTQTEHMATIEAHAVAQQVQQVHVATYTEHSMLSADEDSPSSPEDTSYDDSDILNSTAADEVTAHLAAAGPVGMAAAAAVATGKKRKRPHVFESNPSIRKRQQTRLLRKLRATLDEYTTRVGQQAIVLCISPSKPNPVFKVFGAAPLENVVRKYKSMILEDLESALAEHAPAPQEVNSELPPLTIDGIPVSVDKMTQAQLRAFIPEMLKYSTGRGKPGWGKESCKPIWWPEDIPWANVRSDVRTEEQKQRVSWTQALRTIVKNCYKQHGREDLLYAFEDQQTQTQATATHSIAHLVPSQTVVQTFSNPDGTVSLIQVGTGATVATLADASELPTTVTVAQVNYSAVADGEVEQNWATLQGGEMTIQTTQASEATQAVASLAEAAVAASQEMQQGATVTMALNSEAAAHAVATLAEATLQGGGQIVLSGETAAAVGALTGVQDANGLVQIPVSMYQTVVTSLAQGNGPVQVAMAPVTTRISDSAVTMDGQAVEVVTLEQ
Outline: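 HepG2 cells transiently transfected with multiple reporter transcription units under cis-regulatory promoter control, so endogenous transcription-factor activity is read. After 24 h compound exposure, reporter mRNA quantified by RT-PCR, fluorescent labelling, HpaI digestion and capillary electrophoresis; bidirectional fitting versus DMSO.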

[2] = ATG_NFI_CIS: Attagene CIS-FACTORIAL HepG2 Assay for human Nuclear Factor I (NFI) (AID 2282989); conditions: HepG2 cis-regulatory reporter, NFI response element transcription; actives raise or lower the signal
Outline: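 Transfected HepG2 liver cells, exposed 24 h, supplied total RNA for oligo(dT) reverse transcription and reporter-specific PCR. Labelled, HpaI-cut fragments were sized by capillary electrophoresis; DMSO set the baseline for bidirectional fitting.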

[3] = molecular target: Myc proto-oncogene protein (Homo sapiens) (UniProt P01106); test: ATG_Myc_CIS: Attagene CIS-FACTORIAL HepG2 Assay for human Myelocytomatosis (Myc) Proto-Oncogene Transcription Factor (AID 2282990); conditions: HepG2, Attagene cis-reporter transcription factor activity; actives raise or lower the signal
Sequence of Myc proto-oncogene protein (Homo sapiens) (P01106 whole entry, looked up): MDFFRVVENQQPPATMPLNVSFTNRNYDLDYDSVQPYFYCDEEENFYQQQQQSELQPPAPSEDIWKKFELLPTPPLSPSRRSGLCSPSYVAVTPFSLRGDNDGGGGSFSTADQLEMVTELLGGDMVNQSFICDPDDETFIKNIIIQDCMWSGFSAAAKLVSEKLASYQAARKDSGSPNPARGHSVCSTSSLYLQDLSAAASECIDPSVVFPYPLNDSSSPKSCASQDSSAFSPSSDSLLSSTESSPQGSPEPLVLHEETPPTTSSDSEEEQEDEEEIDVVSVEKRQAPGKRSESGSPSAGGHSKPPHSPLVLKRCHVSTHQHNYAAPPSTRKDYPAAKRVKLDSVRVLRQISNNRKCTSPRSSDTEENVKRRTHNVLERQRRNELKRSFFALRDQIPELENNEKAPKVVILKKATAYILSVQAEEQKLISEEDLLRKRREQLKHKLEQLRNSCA
Outline: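 DMSO-normalised, bidirectionally fitted reporter mRNA signal. HepG2 cells transfected with cis reporter constructs, treated 24 h; transcripts detected by RT-PCR, 6-FAM primer extension and CE.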

[4] = ATG_NF_kB_CIS: Attagene CIS-FACTORIAL HepG2 Assay for human Nuclear Factor Kappa B (NF-kB) (AID 2282991); conditions: HepG2 Attagene cis-factorial NF-kB reporter mRNA; actives raise or lower the signal
Outline: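 HepG2 cells transiently transfected with multiplexed cis-element reporter units measuring endogenous transcription factor activity; reporter mRNA read 24 h after dosing by RT-PCR, fluorescent labelling, HpaI digestion and capillary electrophoresis. Bidirectional fit against DMSO baseline.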

[5] = ATG_NRF2_ARE_CIS: Attagene CIS-FACTORIAL HepG2 Assay for human Nuclear Factor Erythroid 2 Related Factor 2 (NFR2) response to Antioxidant Response Elements (ARE) (AID 2282992); conditions: HepG2 Attagene ARE/NRF2 reporter, transcription factor activity; actives raise or lower the signal;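 for AC50: reporter mRNA level measured by RT-PCR and capillary electrophoresis fluorescence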
Outline: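 Readout: reporter mRNA quantified by RT-PCR plus FAM-labelled primer extension, HpaI digestion and capillary electrophoresis, 24 h after dosing transfected HepG2 cells. Gain or loss of signal is fitted bidirectionally against DMSO baseline.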

[6] = ATG_Oct_MLP_CIS: Attagene CIS-FACTORIAL HepG2 Assay for human Octamer-Binding Transcription Factor (Oct) (AID 2282993); conditions: HepG2 Attagene cis-factorial Oct reporter, mRNA; actives raise or lower the signal
Outline: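 Using HepG2 cells bearing transfected cis-reporter constructs, mRNA induction was read after 24 h by fluorescent RT-PCR and capillary electrophoresis, with DMSO defining baseline for gain- or loss-of-signal fits.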

[7] = molecular target: Cellular tumor antigen p53 (Homo sapiens) (UniProt P04637); test: ATG_p53_CIS: Attagene CIS-FACTORIAL HepG2 Assay for human p53 Transcription Factor (AID 2282994); conditions: HepG2 p53 cis-element reporter, Attagene mRNA; actives raise or lower the signal
Sequence of Cellular tumor antigen p53 (Homo sapiens) (P04637 whole entry, looked up): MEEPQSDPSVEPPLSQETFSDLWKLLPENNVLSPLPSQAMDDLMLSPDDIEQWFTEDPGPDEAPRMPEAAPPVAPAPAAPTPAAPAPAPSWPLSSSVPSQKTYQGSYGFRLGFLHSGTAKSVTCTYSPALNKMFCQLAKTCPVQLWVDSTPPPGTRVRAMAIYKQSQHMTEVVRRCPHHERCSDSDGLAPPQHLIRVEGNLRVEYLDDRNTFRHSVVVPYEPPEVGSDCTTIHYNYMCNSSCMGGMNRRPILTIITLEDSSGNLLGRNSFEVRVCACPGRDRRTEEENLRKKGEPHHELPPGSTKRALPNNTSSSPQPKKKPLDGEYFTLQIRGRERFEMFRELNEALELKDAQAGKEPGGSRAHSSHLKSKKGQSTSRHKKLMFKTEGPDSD
Outline: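 Read-out: reporter mRNA by RT-PCR plus capillary electrophoresis with fluorescence detection. Human HepG2 liver cells carried transfected multi-reporter cis-element constructs, dosed 24 h. Gain or loss of signal fitted bidirectionally against DMSO control.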

[8] = BSK_3C_TissueFactor: BioMAP Diversity Plus: 3C Assay for Tissue Factor Biomarker Activity (AID 2282997); conditions: BioMAP 3C HUVEC, tissue factor biomarker readout; actives raise or lower the signal
Outline: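 Tissue factor on primary human umbilical vein endothelium was read by ELISA 24 h after dosing, gain or loss relative to DMSO. Cytotoxicity ran alongside via SRB (0.1%, TCA-fixed, 560 nm).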

[9] = BSK_3C_uPAR: BioMAP Diversity Plus: 3C Assay for Urokinase-type plasminogen activator receptor (uPAR) Biomarker Activity (AID 2282998); conditions: BioMAP 3C HUVEC, uPAR biomarker ELISA; actives raise or lower the signal
Outline: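 In this endothelial cell-based assay, human umbilical vein primary cells were treated with chemicals and harvested at 24 h. uPAR was quantified using ELISA, with gains or losses fitted relative to DMSO controls.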

[10] = BSK_3C_VCAM1: BioMAP Diversity Plus: 3C Assay for Vascular cell adhesion molecule 1 (VCAM1) Biomarker Activity (AID 2282999); conditions: BioMAP 3C HUVEC, VCAM1 ELISA, cytokine-stimulated; actives raise or lower the signal
Outline: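 Vascular primary endothelium (human umbilical vein) was exposed to chemicals and assayed 24 h later. VCAM-1 levels came from ELISA, with DMSO serving as baseline for bidirectional fitting.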

[11] = BSK_4H_Eotaxin3: BioMAP Diversity Plus: 4H Assay for Eotaxin 3 Biomarker Activity (AID 2283000); conditions: primary human endothelial cells (HUVEC); actives raise or lower the signal;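 note: CCL26 protein level quantified by ELISA in parallel with SRB cytotoxicity check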
Outline: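 Human umbilical vein endothelial cells (BSK_4H system) dosed with test chemical; Eotaxin-3 (CCL26) measured by ELISA 24 h after dosing. Bidirectional curve fitting relative to DMSO negative control as baseline.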

[12] = molecular target: human Peroxisome Proliferator-activated Receptor alpha (PPARa), PPARA (gene 5465) (UniProt Q07869); test: ATG_PPARa_TRANS: Attagene TRANS-FACTORIAL HepG2 Assay for human Peroxisome Proliferator-activated Receptor alpha (PPARa) (AID 2283001; active = hit-call score of the fitted dose curve at least 0.9, where 1 is the maximum)
Sequence of human Peroxisome Proliferator-activated Receptor alpha (PPARa), PPARA (gene 5465) (Q07869 whole entry, looked up, the tested form may be a part): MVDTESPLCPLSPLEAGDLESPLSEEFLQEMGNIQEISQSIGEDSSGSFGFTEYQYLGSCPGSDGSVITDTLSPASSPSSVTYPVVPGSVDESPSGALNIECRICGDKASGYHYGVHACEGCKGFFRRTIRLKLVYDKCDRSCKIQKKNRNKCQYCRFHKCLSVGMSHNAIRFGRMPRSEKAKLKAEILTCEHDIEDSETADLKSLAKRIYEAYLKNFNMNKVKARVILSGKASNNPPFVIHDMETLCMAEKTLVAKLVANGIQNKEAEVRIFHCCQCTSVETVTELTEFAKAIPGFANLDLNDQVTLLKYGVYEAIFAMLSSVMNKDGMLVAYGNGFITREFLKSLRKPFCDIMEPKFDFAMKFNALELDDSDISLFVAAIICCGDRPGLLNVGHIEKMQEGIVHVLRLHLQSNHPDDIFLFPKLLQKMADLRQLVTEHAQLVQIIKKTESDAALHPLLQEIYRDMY
Outline: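 Exposure: 24 h, transiently transfected HepG2 cells. Endpoint: GAL4-UAS reporter mRNA, RT-PCR with capillary electrophoresis fluorescence. Baseline: DMSO; increases fitted.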

[13] = molecular target: human Peroxisome Proliferator-activated Receptor delta (PPARd), PPARD (gene 5467) (UniProt Q03181); test: ATG_PPARd_TRANS: Attagene TRANS-FACTORIAL HepG2 Assay for human Peroxisome Proliferator-activated Receptor delta (PPARd) (AID 2283002; active = hit-call score of the fitted dose curve at least 0.9, where 1 is the maximum)
Sequence of human Peroxisome Proliferator-activated Receptor delta (PPARd), PPARD (gene 5467) (Q03181 whole entry, looked up, the tested form may be a part): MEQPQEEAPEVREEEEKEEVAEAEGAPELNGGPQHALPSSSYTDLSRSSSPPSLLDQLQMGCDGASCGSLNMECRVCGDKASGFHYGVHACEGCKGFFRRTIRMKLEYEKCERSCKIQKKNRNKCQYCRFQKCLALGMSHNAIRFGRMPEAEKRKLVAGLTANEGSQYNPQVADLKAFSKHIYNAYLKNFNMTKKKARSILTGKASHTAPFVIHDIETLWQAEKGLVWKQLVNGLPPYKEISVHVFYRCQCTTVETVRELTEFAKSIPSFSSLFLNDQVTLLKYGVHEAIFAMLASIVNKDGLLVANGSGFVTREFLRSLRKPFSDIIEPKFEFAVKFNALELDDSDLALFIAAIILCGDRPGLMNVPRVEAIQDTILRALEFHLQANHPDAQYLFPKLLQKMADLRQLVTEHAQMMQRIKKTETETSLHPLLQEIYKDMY
Outline: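 Measured quantity: GAL4-UAS reporter transcript induction in HepG2 after 24 h chemical dosing, with NR-Gal4 chimeras supplied by transient transfection. Detection by RT-PCR and capillary electrophoresis; upward fit against DMSO.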

[14] = read-out: Intercellular Adhesion Molecule 1 (ICAM1), ICAM1 (gene 3383); test: BSK_3C_ICAM1: BioMAP Diversity Plus: 3C Assay for Intercellular Adhesion Molecule 1 (ICAM1) Biomarker Activity (AID 2283003); conditions: primary human endothelial cells (HUVEC); actives raise or lower the signal
Outline: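 ELISA read-out of ICAM-1; HUVEC (primary human), 3C system, 24 h post-dosing; bidirectional fit vs DMSO baseline.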

[15] = molecular target: human Retinoic Acid Receptor beta (RARb), RARB (gene 5915) (UniProt P10826); test: ATG_RARb_TRANS: Attagene TRANS-FACTORIAL HepG2 Assay for human Retinoic Acid Receptor beta (AID 2283004; active = hit-call score of the fitted dose curve at least 0.9, where 1 is the maximum)
Sequence of human Retinoic Acid Receptor beta (RARb), RARB (gene 5915) (P10826 whole entry, looked up, the tested form may be a part): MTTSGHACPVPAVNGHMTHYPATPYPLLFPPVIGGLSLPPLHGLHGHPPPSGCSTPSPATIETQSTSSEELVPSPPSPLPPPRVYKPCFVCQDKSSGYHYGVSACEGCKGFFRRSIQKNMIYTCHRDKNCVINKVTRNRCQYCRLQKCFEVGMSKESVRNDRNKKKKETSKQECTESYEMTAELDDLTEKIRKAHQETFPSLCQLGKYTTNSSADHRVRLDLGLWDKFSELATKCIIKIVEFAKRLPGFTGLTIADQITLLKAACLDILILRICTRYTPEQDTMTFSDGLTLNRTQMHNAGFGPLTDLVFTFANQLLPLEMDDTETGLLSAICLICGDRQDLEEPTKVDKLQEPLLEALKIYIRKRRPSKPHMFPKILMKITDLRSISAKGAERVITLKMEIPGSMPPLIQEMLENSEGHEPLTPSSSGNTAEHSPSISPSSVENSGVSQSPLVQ
Outline: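 Induction of reporter mRNA from a chimeric RARb-Gal4 construct was measured by RT-PCR, FAM labelling, HpaI digestion and capillary electrophoresis. Measurements followed 24 h compound treatment of transiently transfected human HepG2 liver cells, with DMSO as baseline.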

[16] = BSK_3C_Proliferation: Cell Proliferation Assessment in the BioMAP Diversity Plus: 3C Assay (AID 2283006); conditions: primary human endothelial cells (HUVEC);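 for AC50: potency may reflect either rise or fall in cell number versus DMSO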
Outline: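 HUVEC, sub-confluent; 48 h chemical exposure; 10% TCA fix, 0.1% SRB stain, A560 total protein. Gain or loss of signal fitted both directions vs DMSO control.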

[17] = molecular target: Peroxisome proliferator-activated receptor gamma (Homo sapiens) (UniProt P37231); test: ATG_PPARg_TRANS: Attagene TRANS-FACTORIAL HepG2 Assay for human Peroxisome Proliferator-activated Receptor-gamma (PPARg) (AID 2283007; active = hit-call score of the fitted dose curve at least 0.9, where 1 is the maximum)
Sequence of Peroxisome proliferator-activated receptor gamma (Homo sapiens) (P37231 whole entry, looked up, the tested form may be a part): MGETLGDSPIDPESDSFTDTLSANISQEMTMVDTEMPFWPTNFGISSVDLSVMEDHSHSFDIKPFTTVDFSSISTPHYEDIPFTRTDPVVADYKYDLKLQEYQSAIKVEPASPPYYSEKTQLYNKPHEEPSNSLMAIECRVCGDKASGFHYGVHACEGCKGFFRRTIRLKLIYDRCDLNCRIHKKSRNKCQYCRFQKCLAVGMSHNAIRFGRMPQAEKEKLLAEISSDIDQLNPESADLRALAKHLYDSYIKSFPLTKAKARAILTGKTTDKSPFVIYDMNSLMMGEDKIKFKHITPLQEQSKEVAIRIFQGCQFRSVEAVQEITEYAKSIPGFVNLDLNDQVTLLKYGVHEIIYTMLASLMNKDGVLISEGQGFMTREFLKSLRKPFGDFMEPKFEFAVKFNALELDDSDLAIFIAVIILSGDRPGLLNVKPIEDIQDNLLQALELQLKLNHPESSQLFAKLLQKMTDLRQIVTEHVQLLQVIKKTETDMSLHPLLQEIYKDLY
Outline: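 HepG2 cells transiently transfected with multiplexed GAL4-UAS reporter units and exogenous chimeric NR-Gal4 proteins; reporter mRNA quantified after 24 h compound exposure by RT-PCR, fluorescent labelling, HpaI digestion and capillary electrophoresis; gain-of-signal fitted versus DMSO baseline.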

[18] = molecular target: Nuclear receptor subfamily 1 group I member 2 (Homo sapiens) (UniProt O75469); test: ATG_PXR_TRANS: Attagene TRANS-FACTORIAL HepG2 Assay for human Pregnane X Receptor (PXR) (AID 2283008; active = hit-call score of the fitted dose curve at least 0.9, where 1 is the maximum)
Sequence of Nuclear receptor subfamily 1 group I member 2 (Homo sapiens) (O75469 whole entry, looked up, the tested form may be a part): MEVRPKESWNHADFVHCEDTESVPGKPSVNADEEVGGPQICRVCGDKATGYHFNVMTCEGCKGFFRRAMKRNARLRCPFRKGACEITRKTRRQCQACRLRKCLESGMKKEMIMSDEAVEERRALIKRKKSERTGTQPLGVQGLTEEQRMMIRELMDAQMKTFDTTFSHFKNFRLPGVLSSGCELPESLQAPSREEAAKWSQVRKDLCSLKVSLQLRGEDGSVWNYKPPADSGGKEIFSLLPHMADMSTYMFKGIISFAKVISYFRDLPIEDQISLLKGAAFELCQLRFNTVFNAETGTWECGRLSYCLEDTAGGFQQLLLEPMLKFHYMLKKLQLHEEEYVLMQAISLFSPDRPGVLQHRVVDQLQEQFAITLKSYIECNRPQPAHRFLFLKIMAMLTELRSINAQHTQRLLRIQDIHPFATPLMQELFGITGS
Outline: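 Trans-factorial format: exogenous NR-Gal4 fusion activity, not endogenous factor, in transfected human HepG2 liver cells. After 24 h dosing, RNA isolated, reverse-transcribed, amplified and resolved by capillary electrophoresis; induction scored versus DMSO.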

[19] = molecular target: human Retinoic Acid Receptor gamma (RARg), RARG (gene 5916) (UniProt P13631); test: ATG_RARg_TRANS: Attagene TRANS-FACTORIAL HepG2 Assay for human Retinoic Acid Receptor gamma (RARg) (AID 2283009; active = hit-call score of the fitted dose curve at least 0.9, where 1 is the maximum)
Sequence of human Retinoic Acid Receptor gamma (RARg), RARG (gene 5916) (P13631 whole entry, looked up, the tested form may be a part): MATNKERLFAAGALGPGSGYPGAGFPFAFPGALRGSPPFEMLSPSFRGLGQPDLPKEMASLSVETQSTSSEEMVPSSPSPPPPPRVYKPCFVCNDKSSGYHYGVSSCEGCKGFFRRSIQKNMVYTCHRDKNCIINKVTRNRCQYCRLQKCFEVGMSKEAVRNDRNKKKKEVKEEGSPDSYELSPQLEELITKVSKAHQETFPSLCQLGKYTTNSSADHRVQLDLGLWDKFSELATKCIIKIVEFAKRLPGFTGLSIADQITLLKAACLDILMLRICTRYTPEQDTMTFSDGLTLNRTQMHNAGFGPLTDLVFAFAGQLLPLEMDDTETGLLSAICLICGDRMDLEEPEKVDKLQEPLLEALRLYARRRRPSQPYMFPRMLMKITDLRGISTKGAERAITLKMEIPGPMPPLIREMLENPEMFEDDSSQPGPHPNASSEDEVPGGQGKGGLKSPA
Outline: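 Readout: reporter transcript levels via RT-PCR, 6-FAM primer-extension labelling, HpaI digestion and capillary electrophoresis. Cells: HepG2 carrying transfected RARg-GAL4 chimera plus UAS reporter set. Dosing 24 h; DMSO negative control.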

[20] = molecular target: Retinoic acid receptor alpha (Homo sapiens) (UniProt P10276); test: ATG_RARa_TRANS: Attagene TRANS-FACTORIAL HepG2 Assay for human Retinoic Acid Receptor alpha (RARa) (AID 2283005; active = hit-call score of the fitted dose curve at least 0.9, where 1 is the maximum)
Sequence of Retinoic acid receptor alpha (Homo sapiens) (P10276 whole entry, looked up, the tested form may be a part): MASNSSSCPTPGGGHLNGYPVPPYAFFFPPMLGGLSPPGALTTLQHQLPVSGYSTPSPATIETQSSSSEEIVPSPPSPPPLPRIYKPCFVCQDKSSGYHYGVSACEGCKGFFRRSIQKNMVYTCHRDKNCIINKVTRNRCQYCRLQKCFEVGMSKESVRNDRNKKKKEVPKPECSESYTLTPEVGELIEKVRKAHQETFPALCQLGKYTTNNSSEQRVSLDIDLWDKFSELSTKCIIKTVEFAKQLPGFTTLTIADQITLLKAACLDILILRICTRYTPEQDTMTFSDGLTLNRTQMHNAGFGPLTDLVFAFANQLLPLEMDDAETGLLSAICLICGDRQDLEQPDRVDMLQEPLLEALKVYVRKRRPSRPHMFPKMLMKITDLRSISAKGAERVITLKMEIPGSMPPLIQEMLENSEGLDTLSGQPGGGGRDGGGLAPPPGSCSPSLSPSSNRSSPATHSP
Outline: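 HepG2 cells transiently transfected with multiple reporter units expressing chimeric RARα-GAL4 fusion, with GAL4-UAS-driven reporters. After 24 h compound exposure, reporter mRNA induction quantified by RT-PCR and capillary electrophoresis with fluorescent labeling; gain-of-signal fitted relative to DMSO control.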

Measured: AC50

COP(=S)(OC)Oc1ccc(SC)c(C)c1
active: [5] 15.5 µM | [17] 33.3 µM | [18] 39.3 µM
not listed: [20]
inactive: all other assays above

CCOc1nc(NC)nc(NC(=O)NS(=O)(=O)c2ccccc2C(=O)OC)n1
not listed: [3] | [14] | [15] | [18] | [19] | [20]
inactive: all other assays above

O=C(O)CCCOc1ccc(Cl)cc1Cl
active: [5] 63.9 µM | [17] 34.5 µM
inactive: [1] | [2] | [3] | [5] | [6] | [7] | [8] | [9] | [10] | [11] | [12] | [14] | [15] | [20] | [16] | [17] | [18]

CC(C)OC(=O)Nc1cccc(Cl)c1
active: [5] 21 µM | [6] 39.4 µM | [17] 50 µM | [18] 65.4 µM
not listed: [3] | [14] | [19]
inactive: all other assays above

COc1nn(CSP(=S)(OC)OC)c(=O)s1
active: [5] 23.4 µM | [6] 18 µM
not listed: [14] | [17]
inactive: all other assays above

O=C1c2ccccc2C(=O)N1SC(Cl)(Cl)Cl
active: [5] 14.8 µM
not listed: [12] | [13] | [14] | [19]
inactive: all other assays above

CNC(=O)CSP(=S)(OC)OC
not listed: [4] | [7] | [15] | [19] | [20]
inactive: all other assays above

CCOC1Oc2ccc(OS(C)(=O)=O)cc2C1(C)C (stereo unspecified)
active: [5] 9.79 µM | [6] 23.9 µM | [18] 29.6 µM
not listed: [7] | [12] | [14]
inactive: all other assays above

CC(C)(C)C(O)C(Oc1ccc(Cl)cc1)n1cncn1 (stereo unspecified)
inactive: [1] | [2] | [3] | [4] | [5] | [6] | [7] | [8] | [9] | [10] | [11] | [12] | [15] | [20] | [16] | [17] | [18] | [19]
active: [5] 4.01 µM | [6] 2.07 µM | [18] 434 nM [middle of 5 runs]

COC(=O)c1ccccc1S(=O)(=O)NC(=O)N(C)c1nc(C)nc(OC)n1
not listed: [12] | [14] | [15] | [19] | [20]
inactive: all other assays above

C[C@H]1[C@H](c2ccc(Cl)cc2)SC(=O)N1C(=O)NC1CCCCC1
active: [5] 13.5 µM | [6] 13.7 µM | [9] 13.1 µM | [16] 13.1 µM | [17] 16 µM
not listed: [4] | [12] | [13] | [14]
inactive: all other assays above

COC(=O)c1ccccc1CS(=O)(=O)NC(=O)Nc1nc(OC)cc(OC)n1
inactive: [1] | [2] | [4] | [5] | [6] | [7] | [8] | [9] | [10] | [11] | [12] | [13] | [15] | [20] | [16] | [17] | [18] | [19]
active: [5] 24.2 µM
